# Laboratory results as given in PubChem BioAssay.
# Active and inactive are the calls of the source. Unless noted, how the calls were made is not given here.
# Tests used:
# [1] = tested on: Wnt5a (protein binding on small-molecule microarray); experiment: small molecules binding Wnt5a protein – biophysical, small-molecule microarray, 635/667 nm fluorescence, primary screen (AID 1142); settings: 635 nm fluorescence, higher = more signal;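 further: fluorescence read at 667 nm with signal to noise per printed feature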
# [2] = ATP-based viability of Huh7 replicon cells – cell-based, CellTiter-Glo luminescence, basal, 48 h, cytotoxicity control for HCV replication inhibitor project, primary screen (AID 1143); settings: higher = more signal, called active from +8 up or from −8 down;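 further: Huh7 hepatoma cells carrying a hepatitis C replication reporter with no stimulus; test concentration not given here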
# [3] = Pseudomonas biofilm growth suppression – PAO1 strain, BacTiter-Glo luminescence, LB-PBS, primary screen (AID 1144); settings: P. aeruginosa PAO1 biofilm, 12 h, higher = more signal
# [4] = basal CRE-LacZ reporter activity in PC12 – cell-based, unstimulated, primary screen (AID 1145); settings: no forskolin, luminescence, 4.5 h, higher = more signal, called active from +8 up or from −8 down
# [5] = forskolin-driven CRE-LacZ activity in PC12 – cell-based, CRE-LacZ reporter, forskolin-stimulated, primary screen (AID 1146); settings: luminescence, 4.5 h, higher = more signal, called active from +8 up or from −8 down;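 further: PC12 cells with 6xCRE LacZ reporter stimulated by forskolin 10 µM; beta-galactosidase reporter signal reflecting CREB driven transcription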
# [6] = target: Streptavidin (Streptomyces avidinii) (UniProt P22629); experiment: compounds binding control protein streptavidin – biophysical, small-molecule microarray, 635/667 nm fluorescence, artefact control for SMM compound annotation, primary screen (AID 1147); settings: higher = more signal;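 further: signal reflects streptavidin binding to arrayed compounds as a control protein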
# [7] = probe aInhba binding on compound microarray – biochemical, small-molecule microarray, 635/667 nm fluorescence, primary screen (AID 1148); settings: higher = more signal;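 further: score merges 667nm spot fluorescence with signal-to-noise for antibody binding to printed compounds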
# Torsin-1A (Homo sapiens) [8] = target: Torsin-1A (Homo sapiens) (UniProt O14656); experiment: TOR1A wild-type binding on microarray – cell lysate, small-molecule microarray, lysate, 635/667 nm, primary screen (AID 1149); settings: COS7 hTOR1A-WT lysate, 635 nm fluorescence, higher = more signal
# Torsin-1A (Homo sapiens) [9] = target: Torsin-1A (Homo sapiens) (UniProt O14656); experiment: torsin A mutant lysate binding on microarrays – cell lysate, small-molecule microarray, COS7 lysate, 635/667 nm fluorescence, primary screen (AID 1150); settings: COS7 hTOR1A mutant lysate, 635 nm fluorescence, higher = more signal;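 further: score pools 667 nm emission and signal to noise measuring lysate protein binding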
# [10] = tested on: Sonic hedgehog protein (Shh); experiment: Sonic hedgehog microarray binding compounds – biochemical, small-molecule microarray, 635/667 nm fluorescence, primary screen (AID 1151); settings: 635 nm fluorescence, higher = more signal;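 further: Shh protein binding to compounds spotted on small-molecule microarray slides; score combines spot fluorescence intensity with signal-to-noise across triplicate slides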
# [11] = optical density shifts of acrAB sulA E. coli – strain DRC41, OD650, 48 h, E. coli filamentation inducer project, primary screen (AID 1152); settings: higher = more signal, called active from +8 up or from −8 down;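 further: E. coli MC1000 strain DRC41 lacking acrAB efflux pump and sulA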
# [12] = probe aLefty1 binding on compound microarray – biochemical, small-molecule microarray, 635/667 nm fluorescence, primary screen (AID 1153); settings: higher = more signal;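 further: score merges spot fluorescence with signal-to-noise ratio from the scanned slide images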
# [13] = plasmodial surface anion channel blockers, osmotic lysis – cell-based, P. falciparum Indochina, OD700, 1 h, primary screen (AID 1154); settings: P. falciparum Indochina infected RBC osmotic lysis, higher = more signal, called active from +8 up or from −8 down
# [14] = plasmodial surface anion channel blockers, osmotic lysis – cell-based, P. falciparum Indochina, OD700, 2 h, primary screen (AID 1155);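 further: lysis reports solute entry through the parasite surface anion channel PSAC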; settings: P. falciparum Indochina infected erythrocytes, higher = more signal, called active from +8 up or from −8 down
# [15] = changes in parasitized red cell lysis, either direction – P. falciparum Indochina, OD700, 3 h, PSAC antagonist project, primary screen (AID 1156); settings: P. falciparum-infected erythrocytes, osmotic lysis, higher = more signal, called active from +8 up or from −8 down
# [16] = plasmodial surface anion channel blockers, osmotic lysis – cell-based, P. falciparum Indochina, OD700, 18 h, primary screen (AID 1157); settings: P. falciparum Indochina infected erythrocytes, osmotic lysis OD700, 18 h; higher = more signal, called active from +8 up or from −8 down
# [17] = S6 kinase pathway phospho-S6 level changes – cell-based, A549, cytoblot, luminescence, serum-stimulated, primary screen (AID 1158); settings: 5 h, higher = more signal;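 further: serum-stimulated A549 lung adenocarcinoma cells; signal is phosphorylated S6 detected by cytoblot immunostaining with HRP secondary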
# [18] = target: NADPH oxidase 2 (Homo sapiens) (UniProt P04839); experiment: compounds shifting NOX2 Amplex Red fluorescence – cell-based, HEK293-NOX2, PMA-stimulated, NOX inhibitor project, primary screen (AID 1159); settings: 45 min, higher = more signal, called active from +8 up or from −8 down; further: test concentration not given here
# [19] = target: NADPH oxidase 4 (Homo sapiens) (UniProt Q9NPH5); experiment: compounds shifting NOX4 Amplex Red fluorescence – cell-based, HEK293-NOX4, tetracycline-induced, NOX inhibitor project, primary screen (AID 1160); settings: HEK293-NOX4, Amplex Red H2O2 fluorescence, 45 min; higher = more signal, called active from +8 up or from −8 down
# [20] = target: NADPH oxidase 5 (Homo sapiens) (UniProt Q96PH1); experiment: compounds shifting NOX5 Amplex Red fluorescence – cell-based, HEK293-NOX5, NOX inhibitor project, primary screen (AID 1161); settings: HEK293-NOX5, ionomycin, 45 min, higher = more signal
# Sequence of NADPH oxidase 5 (Homo sapiens) (Q96PH1 whole entry, looked up): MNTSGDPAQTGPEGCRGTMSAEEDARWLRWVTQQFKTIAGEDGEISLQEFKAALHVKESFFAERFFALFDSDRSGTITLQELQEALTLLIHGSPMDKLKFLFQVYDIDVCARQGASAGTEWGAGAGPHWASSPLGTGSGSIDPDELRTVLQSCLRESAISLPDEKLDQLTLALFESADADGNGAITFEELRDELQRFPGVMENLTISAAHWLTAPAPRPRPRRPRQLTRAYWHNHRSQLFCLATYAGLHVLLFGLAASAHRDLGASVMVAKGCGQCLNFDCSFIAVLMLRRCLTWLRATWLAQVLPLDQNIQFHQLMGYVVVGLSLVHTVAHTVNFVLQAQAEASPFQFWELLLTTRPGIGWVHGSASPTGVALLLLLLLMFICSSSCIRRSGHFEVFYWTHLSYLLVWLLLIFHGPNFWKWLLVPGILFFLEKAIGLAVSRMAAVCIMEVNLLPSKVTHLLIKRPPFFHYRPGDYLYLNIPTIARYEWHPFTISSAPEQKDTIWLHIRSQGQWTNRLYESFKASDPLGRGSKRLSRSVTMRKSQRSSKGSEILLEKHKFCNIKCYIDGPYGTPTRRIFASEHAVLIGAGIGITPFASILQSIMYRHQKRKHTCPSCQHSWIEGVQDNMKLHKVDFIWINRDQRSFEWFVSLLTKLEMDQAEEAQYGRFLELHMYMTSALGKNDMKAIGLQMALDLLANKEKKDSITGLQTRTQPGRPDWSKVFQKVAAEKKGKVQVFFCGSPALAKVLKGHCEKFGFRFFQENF
# Sequence of NADPH oxidase 2 (Homo sapiens) (P04839 whole entry, looked up): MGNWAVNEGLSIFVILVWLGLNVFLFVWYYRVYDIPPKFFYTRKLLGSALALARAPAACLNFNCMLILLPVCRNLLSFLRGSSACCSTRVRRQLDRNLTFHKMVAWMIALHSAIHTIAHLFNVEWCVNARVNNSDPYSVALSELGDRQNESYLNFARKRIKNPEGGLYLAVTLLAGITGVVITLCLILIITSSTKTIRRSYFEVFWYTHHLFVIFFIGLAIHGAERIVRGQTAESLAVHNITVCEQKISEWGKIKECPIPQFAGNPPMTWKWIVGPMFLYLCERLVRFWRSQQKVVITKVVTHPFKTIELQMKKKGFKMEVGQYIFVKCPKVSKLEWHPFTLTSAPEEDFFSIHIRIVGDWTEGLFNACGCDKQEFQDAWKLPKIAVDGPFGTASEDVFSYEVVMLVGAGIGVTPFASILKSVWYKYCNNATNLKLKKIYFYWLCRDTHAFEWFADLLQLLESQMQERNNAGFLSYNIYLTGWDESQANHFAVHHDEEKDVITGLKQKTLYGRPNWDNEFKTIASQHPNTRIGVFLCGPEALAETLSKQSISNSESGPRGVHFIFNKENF
# Sequence of Torsin-1A (Homo sapiens) (O14656 whole entry, looked up): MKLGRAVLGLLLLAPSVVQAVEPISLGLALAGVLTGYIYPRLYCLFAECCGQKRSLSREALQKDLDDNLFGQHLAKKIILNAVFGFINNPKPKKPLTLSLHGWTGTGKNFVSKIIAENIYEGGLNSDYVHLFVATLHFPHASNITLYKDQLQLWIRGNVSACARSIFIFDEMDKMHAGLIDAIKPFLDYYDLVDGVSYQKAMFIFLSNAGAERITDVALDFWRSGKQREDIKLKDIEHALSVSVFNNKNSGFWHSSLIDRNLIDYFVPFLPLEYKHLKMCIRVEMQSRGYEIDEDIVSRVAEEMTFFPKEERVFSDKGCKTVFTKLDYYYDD
# Sequence of NADPH oxidase 4 (Homo sapiens) (Q9NPH5 whole entry, looked up): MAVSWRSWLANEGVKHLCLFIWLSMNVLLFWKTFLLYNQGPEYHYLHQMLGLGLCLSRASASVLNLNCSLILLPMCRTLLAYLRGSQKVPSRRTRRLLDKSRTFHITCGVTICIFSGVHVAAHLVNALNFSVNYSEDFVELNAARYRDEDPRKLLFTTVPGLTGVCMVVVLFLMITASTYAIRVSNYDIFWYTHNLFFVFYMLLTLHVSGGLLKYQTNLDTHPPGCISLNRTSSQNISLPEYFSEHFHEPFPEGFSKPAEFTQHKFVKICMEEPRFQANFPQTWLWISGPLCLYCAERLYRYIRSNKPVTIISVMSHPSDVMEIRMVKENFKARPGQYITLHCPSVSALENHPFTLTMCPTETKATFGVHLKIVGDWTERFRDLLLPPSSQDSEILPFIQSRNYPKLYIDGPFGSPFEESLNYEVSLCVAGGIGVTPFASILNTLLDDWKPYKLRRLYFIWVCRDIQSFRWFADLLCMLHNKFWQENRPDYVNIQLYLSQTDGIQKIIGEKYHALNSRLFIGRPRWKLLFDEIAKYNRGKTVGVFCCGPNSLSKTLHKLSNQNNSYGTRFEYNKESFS
# Sequence of Streptavidin (Streptomyces avidinii) (P22629 whole entry, looked up): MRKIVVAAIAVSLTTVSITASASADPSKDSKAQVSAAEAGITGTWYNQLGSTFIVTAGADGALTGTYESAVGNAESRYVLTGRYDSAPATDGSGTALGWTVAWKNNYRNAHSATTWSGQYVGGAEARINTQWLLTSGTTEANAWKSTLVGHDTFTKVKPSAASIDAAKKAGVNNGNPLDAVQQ
Compound,composite z-score [1],z-score [2],z-score [3],z-score [4],z-score [5],composite z-score [6],composite z-score [7],composite z-score (Torsin-1A (Homo sapiens) [8]),composite z-score (Torsin-1A (Homo sapiens) [9]),composite z-score [10],z-score [11],composite z-score [12],z-score [13],z-score [14],z-score [15],z-score [16],z-score [17],z-score [18],z-score [19],z-score [20]
C[C@@H]1ON(c2ccc(I)cc2)[C@H](c2cccc(NC(=O)OCC3c4ccccc4-c4ccccc43)c2)[C@H]1C(=O)N1C(=O)OC[C@H]1Cc1ccccc1,0.0217,-0.659 (inactive),-0.215 (inactive),2.13 (inactive),-0.0677 (inactive),0.226,-0.0893,0.579,-0.0059,0.851,1.26 (inactive),0.185,-0.261 (inactive),0.755 (inactive),0.0181 (inactive),0.0584 (inactive),-0.447,-0.143 (inactive),-2.58 (inactive),-2.6
C=C(COC)C(=O)CC[C@@H](OC(C)=O)c1ccccc1OCCO,0.866,-2.43 (inactive),-0.787 (inactive),1.54 (inactive),8.39 (active),-0.507,-0.0403,0.135,1.05,2.32,0.929 (inactive),-0.152,1.73 (inactive),-0.91 (inactive),-0.0421 (inactive),-1.95 (inactive),0.846,-1.51 (inactive),0.146 (inactive),-1.38
Cc1ccc(S[C@]2(C(=O)NC3CC3)CC(=O)N(C(C)C)[C@@H]2c2ccc(CO)cc2I)cc1,-0.385,-4.82 (inactive),-1.21 (inactive),0.299 (inactive),1.42 (inactive),-0.677,-0.394,0.778,0.652,0.677,0.839 (inactive),-0.703,5.84 (inactive),-0.558 (inactive),0.927 (inactive),-1.31 (inactive),2.32,0.828 (inactive),-1.91 (inactive),-2.33
CCCCC(=C=CC[C@H](O)c1ccc(CO)o1)CCO,0.0119,0.0865 (inactive),0.0836 (inactive),0.96 (inactive),1.56 (inactive),-0.144,-0.128,1.39,0.587,1.69,-0.258 (inactive),-0.0445,2 (inactive),0.278 (inactive),0.517 (inactive),0.134 (inactive),-0.189,0.802 (inactive),-0.0669 (inactive),-0.395
O=C1C[C@@](C(=O)NCc2ccccc2)(c2ccc([N+](=O)[O-])cc2)[C@@H](c2ccc(CO)cc2)N1C1CCCCC1,0.203,-4.1 (inactive),-0.967 (inactive),0.531 (inactive),-0.932 (inactive),-0.0057,0.333,0.944,0.812,0.998,1.09 (inactive),0.857,0.661 (inactive),-0.881 (inactive),-0.436 (inactive),-0.877 (inactive),1.58,-0.522 (inactive),0.333 (inactive),0.0696
CN(C)CCCNC(=O)[C@@]1(Cc2ccccc2I)c2ccccc2C(=O)N(C2CCCCC2)[C@H]1c1ccc(CO)cc1,0.418,-5.91 (inactive),1.69 (inactive),2.12 (inactive),1.76 (inactive),1.19,0.41,0.305,0.794,0.618,-2.04 (inactive),0.482,2.37 (inactive),-0.0009 (inactive),-2.34 (inactive),-0.456 (inactive),-2.25,-9.9 (active),-4.06 (inactive),-3.65
CCCCCCc1nc(Cc2cc(OC)c(OC)c(OC)c2)cc2c1[Si](C(C)C)(C(C)C)O[C@H]2c1ccccc1,-0.0493,-2.1 (inactive),0.129 (inactive),0.367 (inactive),0.0748 (inactive),0.0406,-0.154,0.128,-0.155,1.19,-1.42 (inactive),0.092,0.612 (inactive),0.482 (inactive),0.491 (inactive),-0.23 (inactive),-0.147,-0.472 (inactive),-0.137 (inactive),-1.73
COC(=O)[C@@]1(Cc2ccc(OC)cc2)[C@H]2c3cc(C(=O)N(C)C)[nH]c3C[C@H]2CN1C(=O)c1ccccc1,0.117,0.244 (inactive),0.857 (inactive),0.383 (inactive),-0.289 (inactive),0.226,-0.0645,-0.209,-0.369,-0.814,-0.439 (inactive),-0.0969,5.74 (inactive),0.806 (inactive),0.395 (inactive),0.764 (inactive),-0.38,0.371 (inactive),0.602 (inactive),-1.58
C=C(CCCC)C(=O)CC[C@@H](OC(=O)c1ccccc1-c1ccccc1C(=O)O)c1ccccc1OCCO,0.0726,-1.62 (inactive),-0.131 (inactive),6.69 (inactive),2.06 (inactive),-0.34,-0.157,1.21,0.818,1.56,0.414 (inactive),-0.0003,6.1 (inactive),0.148 (inactive),-0.138 (inactive),-1.14 (inactive),0.332,1.78 (inactive),0.0357 (inactive),-1.39
